Results taken from ChEMBL document CHEMBL4888484, “Replenishing the malaria drug discovery pipeline: Screening and hit evaluation of the MMV Hit Generation Library 1 (HGL1) against asexual blood stage Plasmodium falciparum ,using a nano luciferase reporter read-out” (2022).
Among all 4,800 compounds or so, about 410 (8.5%) showed an effect of 50% or more. The list comes from a sample in which strong results are over-represented; it also holds similar structures and randomly drawn compounds.

Tested on: Plasmodium falciparum
Experiment: Confirmatory screen in NF54 pLDH assay, in single point, at 2uM, 72h
Assay type: functional, Erythrocyte
Conditions: timepoint 72 hour

Point of comparison: `COc1ccc(Nc2nc(C(C(F)(F)F)(C(F)(F)F)C(F)(F)F)nc(C(C(F)(F)F)(C(F)(F)F)C(F)(F)F)n2)cc1`, “% Inhibition” value 11%. Against it:
- Cc1cc(Br)ccc1CN(C)S(C)(=O)=O — lower, -4%
- CCOc1ccc2sc(NC(=O)Cn3cnc4nc(N5CCCCC5)sc4c3=O)nc2c1 — lower, -1%
- Cn1ccc(C2=Nc3ccccc3NC(=O)C2)n1 — lower, -4%
- O=S(=O)(c1ccc(Cl)cc1)N1CCC(c2cc(-c3cccc(C(F)(F)F)c3)[nH]n2)CC1 — lower, 0%
- O=S(=O)(c1ccc(F)c(Cl)c1)N1CC[C@H](Oc2ccncc2Cl)C1 — higher, 89%
- O=S(=O)(c1ccco1)N1CC[C@H](Oc2ccccc2)C1 — lower, 10%
- O=S(=O)(c1ccc(Br)o1)N1CCCC[C@H]1c1ncc[nH]1 — lower, -20%
- Cc1ccc(NC(=O)COC(=O)c2nccc3ccccc23)cc1 — the same, 11%
- COc1cccc(CC(=O)N2CCc3nc(N4CCC(C)CC4)nc(Oc4ccccc4OC)c3C2)c1 — higher, 61%
- CC1CCN(c2nc3c(c(Oc4cccc(F)c4)n2)CN(Cc2ccccn2)CC3)CC1 — higher, 21%
- COc1cccc(Oc2nc(N3CCN(C)CC3)nc3c2CN(C(=O)Nc2ccccc2)CC3)c1 — lower, 10%
- Cc1cc(C)n(S(=O)(=O)c2cccc3cccnc23)n1 — lower, -10%
- CCn1cc(C(=O)Nc2ccc(C(=O)N3CCCCC3)cc2)cn1 — lower, 5%
- CCN(CC)c1ccc(C(=O)Nc2ccc3nc(N4CCCC4)cc(C)c3c2)cc1 — higher, 93%
- COc1cc(OC)cc(C(=O)Nc2ccc3nc(N4CCC(C)CC4)cc(C)c3c2)c1 — higher, 40%
- O=C1CN(S(=O)(=O)c2ccc(C(F)(F)F)cc2)C2(CCCCC2)CN1CC1CC1 — lower, -14%
- CCOC(=O)c1c(CN2CCOCC2)n(-c2ccc(C)cc2)c2ccc(Oc3nccc(Nc4ccccc4)c3C#N)cc12 — lower, 7%
- COCc1cc2nn(CC(=O)Nc3ccc(F)cc3)c(=O)n2c(-c2ccccc2)n1 — lower, -27%
- O=C(Nc1ccccc1)C1=NN(CC(=O)N2CCCCC2)C(=O)CC1 — lower, -1%
- CC(NS(C)(=O)=O)C(=O)N1CCC(F)(c2cc(F)cc(F)c2)C1 (stereo unspecified) — higher, 12%
- O=c1cc(-c2ccccc2)n(S(=O)(=O)c2ccccc2)o1 — lower, -7%
- Clc1cccc(N2CCN(Cc3ccc(OC4CCNCC4)cc3)CC2)c1 — higher, 14%
- CC(=O)C1(C(C)=O)[C@H](c2ccc(F)cc2)C1(C#N)C#N — lower, -24%
- O=C(CCC1CCCCC1)Nc1ncccn1 — lower, -9%
- O=C(NCCCc1ccccc1)[C@H]1CCCN(c2nc3ccccc3[nH]2)C1 — lower, -4%
